Bioassay records as filed in PubChem BioAssay.
CF NFkB inh = inhibitors of PAF-induced NF-kB signaling, primary screen, cell-based, GFP fluorescence, uHTS | KKLEB NF-kB-GFP reporter, GFP fluorescence overnight | inhibition, % at 5 µM | hit rate 0.86% among 360,000;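 active = at least 50% inhibition at 5 µM, scaled per plate between neutral and stimulator controls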;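 also: PAF is a Pseudomonas aeruginosa culture filtrate used as stimulus; plate controls were PAF-stimulated DMSO wells for no effect and unstimulated DMSO wells for full effect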
HIF-2a inh = HIF-2a reporter inhibitors, primary screen, luminescence, 786-0 RCC cells. 786-0 RCC cells HIF-2a reporter, luciferase luminescence, overnight. inhibition, % at 18.8 µM. hit rate 0.72% among 360,000;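 active = inhibition of the luminescence signal of 40% or more relative to plate controls, in a single-dose primary screen at 18.75 µM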
Peg3 prom inh = Peg3 promoter-driven luciferase inhibitors, primary screen, cell-based, HeLa, luciferase luminescence. HeLa PEG-Prom luciferase reporter, overnight. inhibition, % at 20 µM. hit rate 1.7% among 360,000. AID 588405, 2011;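 active = inhibition of at least 50% at 20 µM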
KKLEB tox = cytotoxicity in KKLEB CF airway cells, primary screen, cytotoxicity control for CF NF-kB inhibitor project, cell-based, uHTS, fluorescence assay plates; KKLEB CF airway cells viability, ATPlite luminescence, overnight; hits give low values; cells stimulated with P. aeruginosa culture filtrate; hit rate 0.36% among 360,000; activity change (cytotoxicity), % at 5 µM; AID 602141, 2011;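 active = corrected activity change at or below -50% at 5 µM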
Shn3 inh set2 = reduction of Shn3 3'UTR firefly luciferase signal, primary screen, Schnurri-3 inhibitor project, cell-based, Clone20 osteoblasts, set 2 | Clone20 osteoblast Shn3 3'UTR firefly luciferase, 24 h | inhibition, % at 12.5 µM | hit rate 0.52% among 360,000 | AID 588674, 2011;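 active = mean inhibition of at least 75% with every replicate also reaching 75%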;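 also: 0% = median of neutral control wells and 100% = pilot-screen positive control compound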
* hit, by the source's call; ? = inconclusive; . = not tested or not shown. Shown are actives, neighbours in structure and some others; about 2.6% of the full set was active somewhere.

SMILES | CF NFkB inh | HIF-2a inh | Peg3 prom inh | KKLEB tox | Shn3 inh set2
CCOC(=O)N1CCC(NC(=O)CCc2nc(-c3ccc(C)cc3)no2)CC1 | -9.7 | 1.4 | 3.0 | -1.9 | .
CCOc1ccc2nc3cc(NCc4ccc(OC)cc4)ccc3c(N)c2c1 | -22.1 | 21.0 | 92.7* | -5.0 | ?
O=C(c1ccc(S(=O)(=O)N2CCCC2)cc1)N(Cc1ccco1)C1CCS(=O)(=O)C1 (stereo not drawn) | -4.2 | 5.5 | 4.0 | 5.6 | 2.3
C/C(=N\NC(=O)COc1ccccc1-c1ccccc1)c1ccc(O)cc1O | -17.3 | 21.0 | 41.3 | 1.7 | 92.1*
CC(C)(C)C1=CC(=O)C(=O)C(C(C)(C)C)=C1 | 39.8 | 42.0* | 73.4* | -13.1 | -3.2
Cc1ccc(S(=O)(=O)N2CCN(C(=O)CCc3nc4ccccc4c(=O)[nH]3)CC2)c(C)c1 | 3.1 | 17.2 | 0.1 | -19.5 | 2.6
COc1cc(OC)c2c(-c3cccc(-c4ccc(CO)cc4)c3)cc(=O)oc2c1 | 57.1* | 19.5 | 16.1 | -15.1 | 10.3
CN(C)CC1CCC/C(=C\c2ccc(OC(=O)/C=C/c3ccc(Cl)c(Cl)c3)cc2)C1=O (stereo not drawn) | -26.3 | 8.1 | 94.6* | 12.7 | 6.9
Nc1ccc(O)c(-c2nc3ccccc3s2)c1 | -19.4 | -98.8 | -107.5 | 0.9 | -47.7
COC(=O)C1=C(C)NC(C)=C(C(=O)OC)C1c1ccc2ccccc2n1 | 4.7 | 0.6 | -1.0 | 6.1 | 17.7
O=C(CSc1ccc(-c2nc3ccccc3[nH]2)cn1)Nc1ccc(S(=O)(=O)N2CCCC2)cc1 | -17.4 | -100.3 | -18.1 | -2.3 | -5.7
O=C1Nc2ccc(Br)cc2C12NNc1ccccc1O2 (stereo not drawn) | -82.7 | -26.3 | 67.3* | 6.9 | -17.0
O=C(COc1ccc(/C=N/NC(=O)c2ccccc2O)cc1)Nc1ccc([N+](=O)[O-])cc1 | 6.9 | -2.6 | -8.2 | -14.8 | -30.1
CCCn1c(N)c(N(CCOC)C(=O)CSCC(=O)Nc2ccc(OC)cc2)c(=O)[nH]c1=O | -17.4 | 1.6 | -5.9 | 8.1 | -12.0
COc1ccc(C(Nc2ccc(S(=O)(=O)NCC3CCCO3)cc2)C(=O)NC(C)(C)C)cc1OC (stereo not drawn) | 2.9 | 11.9 | -3.0 | -13.3 | -4.1
Cc1ccccc1Oc1ccc(Oc2ccccc2C)nn1 | -3.3 | -272.7 | -180.8 | 15.1 | 8.6
N/C(=N\OC(=O)c1cc([N+](=O)[O-])ccc1Cl)c1cccnc1 | -1.8 | -5.1 | 61.6* | 4.0 | 17.4
COc1cc(/C=C2\CC/C(=C\c3cc(OC)c(OC)c(OC)c3)C2=O)cc(OC)c1OC | -29.5 | 20.5 | -11.1 | -4.5 | 24.4
CCc1ccc(C(=O)NC(CCSC)C(=O)OC)cc1 (stereo not drawn) | 1.4 | -14.0 | -13.1 | -9.9 | -9.5
O=C(c1ccccc1)c1cccc2ccccc12 | 10.2 | 4.1 | 23.6 | -13.0 | 21.6
S=c1[nH]nc(C2CCCCC2)n1/N=C/c1ccncc1 | 84.8* | 10.6 | 2.4 | -11.9 | -7.1
CC(=O)Nc1ccc(S(=O)(=O)N2CCN(c3nc(NC4CCCC4)c4ccccc4n3)CC2)cc1 | 14.1 | 5.8 | 84.7* | -8.2 | 14.7
COc1ccc2cc1Oc1ccc(cc1)C[C@H]1c3c(cc(OC)c4c3Oc3c(ccc5c3[C@H](C2)N(C)CC5)O4)CCN1C | 87.2* | 21.0 | 99.7* | -87.6* | -33.4
C=CCC1(C#N)C(=S)NC2=C(C(=O)CC(C)(C)C2)C1c1ccc(Br)cc1 (stereo not drawn) | -4.0 | 15.8 | 7.0 | 8.7 | -23.1
O=C(N/N=C/c1ccccn1)c1[nH]c2ccc([N+](=O)[O-])cc2c1-c1ccccc1 | -7.1 | -9.8 | 54.6* | -12.1 | 31.2
O=C(Cc1ccccc1)NNc1c2ccccc2nc2ccccc12 | -44.7 | 7.1 | 10.5 | -1.5 | 9.5
S=C(Nc1ccc(Cl)c(Cl)c1)NC1CCN(Cc2ccccc2)CC1 | 11.1 | 21.3 | 93.3* | -15.1 | 71.3
CN(C)CCNc1cccc2sc3ccc(O)cc3c(=O)c12 | -65.7 | 42.6* | 99.1* | -28.8 | -35.5
CC(=O)N1c2c(cc(Br)cc2S(=O)(=O)NCc2ccc(C)cc2)CC1C (stereo not drawn) | 3.9 | 4.1 | 17.6 | 4.6 | 21.6
CCOC(=O)c1cnc2ccc(C)cc2c1Nc1ccc(N2CCOCC2)cc1 | -1.6 | 7.6 | 78.6* | -6.4 | 17.0
